Test results taken from PubChem BioAssay AID2284198 (EPA ToxCast).
The source made the active and inactive calls. How the source made its calls: active means hit-call score of the fitted dose curve at least 0.9, where 1 is the maximum; inactive means score below 0.9.

target: human Adenosine Transporter, SLC29A1 (gene 2030) (UniProt Q99808); assay: ERF_TW_TR_hSLC35B3: Eurofins (ERF) Transporter Radioligand Binding LeadHunter Assay for human Adenosine Transporter Antagonism
Description: ERF_TW_TR_hSLC35B3 is a biochemical, single-readout assay that uses extracted gene-proteins in a cell-free assay. Measurements were taken 1 hour after chemical dosing in a 96-well plate. See Adenosine Human Transporter Binding (Antagonist Radioligand) Assay, Panlabs.ERF_TW_TR_hSLC35B3 is an assay component calculated from the ERF_TW_TR_hSLC35B3 assay. It is designed to measure radioligand binding using a type of binding reporter as detected by scintillation counting with radiometry technology.Data from the assay component ERF_TW_TR_hSLC35B3 was analyzed at the assay endpoint, ERF_TW_TR_hSLC35B3, in the positive analysis fitting direction relative to DMSO as the negative control and baseline of activity. Using a type of binding reporter, loss-of-signal activity can be used to understand changes in transporter binding as they relate to gene SLC29A1. To generalize the intended target to other relatable targets, this assay endpoint is annotated to the transporter intended target family, where the subfamily is nucleoside transporter.
This assay measures binding of [3H]Nitrobenzylthioinosine to sites associated with the transporter of adenosine. Human adenosine transporter membranes are prepared in Tris-HCl buffer pH 7.4. A 24 ug aliquot of membrane is incubated with 0.5 nM [3H]Nitrobenzylthioinosine for 60 minutes at 25C. Non-specific binding is estimated in the presence of 5 uM nitrobenzylthioinosine. Membranes are filtered and washed, the filters are then counted to determine [3H]Nitrobenzylthioinosine specifically bound. Compounds are screened at 10 uM.Test Sample Requirements: Minimum for 1) Screen: 25 ul of 10 mM stock -OR- 1 mg (pre-weighed). 2) Dose Response: 60 ul of 10 mM stock -OR- 1 mg (pre-weighed).

Sequence of human Adenosine Transporter, SLC29A1 (gene 2030) (Q99808 whole entry, looked up): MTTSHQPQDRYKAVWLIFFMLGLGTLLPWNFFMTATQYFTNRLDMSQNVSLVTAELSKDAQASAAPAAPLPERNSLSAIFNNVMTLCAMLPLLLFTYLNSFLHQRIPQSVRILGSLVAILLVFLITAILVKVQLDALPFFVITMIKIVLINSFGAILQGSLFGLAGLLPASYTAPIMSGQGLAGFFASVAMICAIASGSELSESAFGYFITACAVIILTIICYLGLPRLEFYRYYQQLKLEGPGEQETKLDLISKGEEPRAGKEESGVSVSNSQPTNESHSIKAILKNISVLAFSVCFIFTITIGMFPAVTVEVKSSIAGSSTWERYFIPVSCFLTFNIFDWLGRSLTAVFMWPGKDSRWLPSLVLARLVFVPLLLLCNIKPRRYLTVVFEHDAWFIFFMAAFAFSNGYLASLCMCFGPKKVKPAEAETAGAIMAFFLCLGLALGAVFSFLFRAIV

AC50, active:
O=C(/C=C/c1ccc(O)cc1)CC(=O)/C=C/c1ccc(O)cc1 153 nM, COc1cc(CCC(=O)CC(=O)CCc2ccc(O)c(OC)c2)ccc1O 574 nM, COc1cc(/C=C/C(=O)CC(=O)/C=C/c2ccc(O)c(OC)c2)ccc1O 98 nM
